Assay outcomes: PubChem BioAssay, The Scripps Research Institute Molecular Screening Center
In the library only some 3.4% were active in any assay of this set; here they are far more common.
PLCg1 inh = blocks human PLC-gamma1 enzyme activity. AID 720700. P19174. purified PLC-gamma1, fluorogenic substrate, fluorescence. 370,000 compounds, 0.84% hits. inhibition, % at 12.2 µM; in the data active = inhibition above about 9.5%
ADAM17 inh = inhibits human ADAM17. inhibition, % at 6.95 µM. recombinant ADAM17, EDANS/DABCYL FRET peptide cleavage. 370,000 compounds, 0.83% hits. P78536;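 active = inhibition above the mean of compounds lying between control limits plus 3 SD, set per campaign, cut at about 8.5% in these data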;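 note: 0% = DMSO-only wells as the low control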
proKLK7 act = proKLK7 (human) activation, primary screen. P49862. purified proKLK7, EDANS-DABCYL substrate fluorescence; 100% is mature enzyme control, 0% vehicle. activation, % at 7 µM. 370,000 compounds, 0.9% hits. AID 652039;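 active = activation above the mean of all tested compounds plus 3 SD, computed per campaign excluding outliers beyond control limits, cut at about 13% in these data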
PLC-beta3 inh = blocks human PLC-beta3 enzyme activity | Q01970 | inhibition, % at 12.2 µM | Purified PLC-beta3, fluorogenic substrate, fluorescence | 370,000 compounds, 0.18% hits | AID 720704; in the data active = inhibition above about 11%;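 note: 0% = median of compound wells on plate and 100% = full blocker control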
ADAM10 inh = ADAM10 inhibition, QFRET primary screen | O14672 | recombinant ADAM10, EDANS/DABCYL FRET peptide cleavage, 3 h | inhibition, % at 7 µM | 370,000 compounds, 0.62% hits;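 active = inhibition above a per-campaign cutoff equal to the mean of compounds falling between control-based bounds plus 3 SD, cut at about 20% in these data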;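 note: 0% = DMSO wells while the 100% control is not disclosed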
sPLA2-III inh = Inhibits HGIII-sPLA2 liposome hydrolysis, primary screen. Q9NZ20. QFRET BODIPY PC-A2 liposome hydrolysis, fluorescence. inhibition, % at 12.2 µM. 370,000 compounds, 0.56% hits. AID 743126;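 active = inhibition above mean plus 3 SD of compounds lying within the high and low control bounds, cut at about 19% in these data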;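 note: 0% = median of test compound wells and 100% = no enzyme DMSO wells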
hGIII sPLA2 conf = human GIII-sPLA2 inhibition, confirmation | shares compounds with sPLA2-III inh | recombinant hGIII-sPLA2, BODIPY PC-A2 QFRET fluorescence | inhibition, % at 12.2 µM | 2,000 compounds, 34% hits | AID 743280;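 active = mean inhibition across triplicates above the hit cutoff set in the earlier primary screen, cut at about 19% in these data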;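 note: 0% = enzyme with DMSO and 100% = DMSO wells lacking enzyme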
535nm interf = 535nm fluorescence interference, HGIII-sPLA2 counter-screen. 2,000 compounds, 8.5% hits. BODIPY FL product fluorescence interference, QFRET. AID 743282. inhibition, % at 12.2 µM. shares compounds with sPLA2-III inh;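 active = average inhibition above the solvent-only control mean plus 3 SD, cut at about 6% in these data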;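 note: 0% = DMSO with substrate plus product and 100% = DMSO with substrate alone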
BODIPY interf DR = counter-screen for HGIII-sPLA2 inhibitors: 535nm fluorescence interference, dose response | shares compounds with sPLA2-III inh | IC50, µM | BODIPY FL product fluorescence interference, cell-free | 240 tested, under 10 active | AID 743455;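 active = IC50 at or below 10 µM; inactive = IC50 above 10 µM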
Active calls of the source: *.

For O=C(CNC(=O)c1ccccc1Br)N/N=C\c1cc([N+](=O)[O-])cc(Br)c1O the results were PLCg1 inh -1, ADAM17 inh 1, proKLK7 act 0, PLC-beta3 inh -4, ADAM10 inh 10 and sPLA2-III inh -8.
CCOC(=O)c1ccccc1NC(=O)C1CC(=O)N(C(C)(C)C)C1 (configuration not stated) was read as PLCg1 inh -1, ADAM17 inh -4, proKLK7 act 0, PLC-beta3 inh -6, ADAM10 inh -3 and sPLA2-III inh 2.
For NC(=O)CN1C(=O)C2C3CCC(C3)C2C1=O (configuration not stated) the results were PLCg1 inh -1, ADAM17 inh -6, proKLK7 act 1, PLC-beta3 inh -2, ADAM10 inh -17 and sPLA2-III inh 12.
`Cc1ccc(Nc2nnc(SCC(=O)Nc3ncc(S(=O)(=O)c4ccc([N+](=O)[O-])cc4)s3)s2)cc1` gave PLCg1 inh 7, ADAM17 inh -4, proKLK7 act 0, PLC-beta3 inh -7, ADAM10 inh -4, sPLA2-III inh 20*, hGIII sPLA2 conf -30 and 535nm interf 4.
`CCCCOc1cc(NCc2ccccc2)c2ncn(C(C)C)c2c1` gave PLCg1 inh -18, ADAM17 inh 2, proKLK7 act 0, PLC-beta3 inh -19, ADAM10 inh 13, sPLA2-III inh 21*, hGIII sPLA2 conf 14 and 535nm interf -11.
CCOc1cc(CCNC(=O)c2cc3sccc3n2CC)ccc1OC was read as PLCg1 inh -2, ADAM17 inh 0, proKLK7 act 0, PLC-beta3 inh 2, ADAM10 inh 3 and sPLA2-III inh -5.
`COc1ccc(-c2ccc(-c3noc(-c4ccc(OC)c(OC)c4)n3)c(OC)n2)cc1` gave PLCg1 inh -4, ADAM17 inh -5, proKLK7 act -2, PLC-beta3 inh -8, ADAM10 inh -13 and sPLA2-III inh 1.
For C/C(=N/NC(=O)c1ccco1)c1ccc(NC(=O)c2ccc(F)cc2)cc1 the results were PLCg1 inh -3, ADAM17 inh -5, proKLK7 act -1, PLC-beta3 inh -5, ADAM10 inh -9, sPLA2-III inh 23*, hGIII sPLA2 conf 10 and 535nm interf -8.
`O=C(CSc1nc2ccccc2c(=O)n1-c1ccc(SC(F)F)cc1)Nc1ccc(N2CCOCC2)cc1` gave PLCg1 inh -1, ADAM17 inh 4, proKLK7 act -1, PLC-beta3 inh 2, ADAM10 inh -14, sPLA2-III inh 21*, hGIII sPLA2 conf 5 and 535nm interf -8.
COc1cc(CNCCN(C)C)c(Br)cc1OCC(=O)NCc1ccccc1 was read as PLCg1 inh -1, ADAM17 inh -4, proKLK7 act 0, PLC-beta3 inh -2, ADAM10 inh -2, sPLA2-III inh 22*, hGIII sPLA2 conf 2 and 535nm interf -20.
For O=C(CN1C(=O)S/C(=C\c2ccccc2)C1=O)NNC(=O)c1ccccc1O the results were PLCg1 inh -8, ADAM17 inh -6, proKLK7 act 1, PLC-beta3 inh -29, ADAM10 inh -5, sPLA2-III inh 23*, hGIII sPLA2 conf 16 and 535nm interf 3.
C#CCN(C[C@@H]1[C@@H](OC(=O)NCc2ccccc2)[C@@H](OC(=O)NCc2ccccc2)Cn2c(=O)n(CCCCCC)c(=O)n21)S(=O)(=O)c1ccc(C)cc1 was read as PLCg1 inh -1, ADAM17 inh 6, proKLK7 act 0, PLC-beta3 inh 2, ADAM10 inh 1 and sPLA2-III inh -7.
For COC(=O)c1cc(CSC(=N)N)ccc1OCCC(C)C the results were PLCg1 inh 3, ADAM17 inh 0, proKLK7 act 0, PLC-beta3 inh -2, ADAM10 inh 8, sPLA2-III inh 21*, hGIII sPLA2 conf 29* and 535nm interf -13.
Screening O=C(NCc1ccco1)O[C@H]1CC[C@@]23CCCN2C(=O)CCC[C@H]3C1 returned PLCg1 inh -1, ADAM17 inh -5, PLC-beta3 inh -1, ADAM10 inh -8 and sPLA2-III inh 9.
CN1CCN(CC(=O)Nc2ccccc2C(F)(F)F)CC1 was read as PLCg1 inh 2, ADAM17 inh 1, proKLK7 act 0, PLC-beta3 inh -6, ADAM10 inh -13, sPLA2-III inh 22*, hGIII sPLA2 conf 7 and 535nm interf -5.
`COc1cc(NC(=O)NC2CCCCN(Cc3ccc(Cl)cc3)C2=O)cc(OC)c1` (configuration not stated) gave PLCg1 inh -1, ADAM17 inh -5, proKLK7 act 0, PLC-beta3 inh 1, ADAM10 inh -9 and sPLA2-III inh 9.
For COc1cccc(C=NNC(=S)NC2CC3CCC2C3)c1O (configuration not stated) the results were PLCg1 inh -204, ADAM17 inh -8, proKLK7 act 0, PLC-beta3 inh -284, ADAM10 inh -7, sPLA2-III inh 26*, hGIII sPLA2 conf 31* and 535nm interf 7.8*.
For Cc1ccc(S(=O)(=O)N2c3ccccc3-c3c(ssc3=S)C2(C)C)cc1 the results were PLCg1 inh 4, ADAM17 inh 1, proKLK7 act 0, PLC-beta3 inh 2, ADAM10 inh 10, sPLA2-III inh 28*, hGIII sPLA2 conf 24* and 535nm interf 5.
Cc1cccc2sc(NNC(=O)c3ccc(S(=O)(=O)N4CCc5ccccc5C4)cc3)nc12 was read as PLCg1 inh -78, ADAM17 inh 8, proKLK7 act -1, PLC-beta3 inh -84, ADAM10 inh 14, sPLA2-III inh 41*, hGIII sPLA2 conf 43* and 535nm interf 7.8*.
Screening COc1ccc(C2Nc3ccccc3C(=O)N2NS(=O)(=O)c2ccc(C)cc2)c(OC)c1 (configuration not stated) returned PLCg1 inh -153, ADAM17 inh -83, proKLK7 act 8, PLC-beta3 inh -223, ADAM10 inh -256 and sPLA2-III inh -10.
Cc1ccc(N=Nc2cc(C)ccc2O)c(C)c1 was read as PLCg1 inh 0, ADAM17 inh -4, proKLK7 act 0, PLC-beta3 inh -4, ADAM10 inh 5 and sPLA2-III inh 9.
